Reference: publication PMC5700166
Numbering of substitutions follows the chain as printed.

What was measured:
Experiment in all cases: protein-binding microarray (PBM); PBM: ~300 nM protein, 6 mM HEPES pH 7.8, 80 mM KCl, 0.5 mM EDTA, 0.5 mM EGTA, 6% glycerol, 35 ng/ul poly-dIdC, 1% milk, 1 h, room temperature; Ap Aiptasia and Nv Nematostella (sea anemones) / Co Capsaspora / Aq Amphimedon (sponge) / Dm Drosophila / Hu human; RHD is the Rel homology domain; high values mean tight binding
Settings in all cases: dsDNA, one strand shown
[1] = target: T1, GST-Ap-NF-kB RHD (Exaiptasia pallida (Aiptasia), UniProt A0A913YAJ5 2-422)
T1 sequence: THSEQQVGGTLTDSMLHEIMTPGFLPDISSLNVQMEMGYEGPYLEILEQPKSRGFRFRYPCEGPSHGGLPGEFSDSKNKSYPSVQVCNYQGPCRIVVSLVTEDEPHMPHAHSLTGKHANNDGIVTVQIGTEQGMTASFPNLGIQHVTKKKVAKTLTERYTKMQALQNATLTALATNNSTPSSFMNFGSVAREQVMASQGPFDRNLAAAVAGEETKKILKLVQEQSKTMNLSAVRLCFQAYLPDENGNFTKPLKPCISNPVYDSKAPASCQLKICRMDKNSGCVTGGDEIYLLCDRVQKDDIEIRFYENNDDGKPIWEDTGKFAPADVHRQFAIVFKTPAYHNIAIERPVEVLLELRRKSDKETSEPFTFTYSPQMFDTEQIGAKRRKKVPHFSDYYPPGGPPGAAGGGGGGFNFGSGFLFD

[2] = target: T2, GST-Nv-NF-kB (Cys allele) (Nematostella vectensis, UniProt E5G601 2-411)
T2 sequence: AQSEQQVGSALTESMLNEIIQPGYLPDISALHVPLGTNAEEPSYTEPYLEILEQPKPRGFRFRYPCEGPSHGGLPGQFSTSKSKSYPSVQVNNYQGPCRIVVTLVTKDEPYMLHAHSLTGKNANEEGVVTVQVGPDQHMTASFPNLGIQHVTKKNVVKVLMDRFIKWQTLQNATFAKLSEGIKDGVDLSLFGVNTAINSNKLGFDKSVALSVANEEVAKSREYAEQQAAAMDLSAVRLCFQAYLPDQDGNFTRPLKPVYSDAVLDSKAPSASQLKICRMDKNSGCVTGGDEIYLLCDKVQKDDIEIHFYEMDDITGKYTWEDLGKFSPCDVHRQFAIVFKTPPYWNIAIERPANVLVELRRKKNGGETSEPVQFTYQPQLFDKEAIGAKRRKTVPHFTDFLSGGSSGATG

[3] = target: T3, GST-Nv-NF-kB (Ser allele) (Nematostella vectensis, UniProt A7UNT2 2-411)
T3 sequence: T2 sequence with Q21R, C66S, S207N, E215Q, V217A, E225K, A268E, D399E

[4] = target: T4, GST-Co-NF-kB (Capsaspora owczarzaki, UniProt F1ARL5 200-546)
T4 sequence: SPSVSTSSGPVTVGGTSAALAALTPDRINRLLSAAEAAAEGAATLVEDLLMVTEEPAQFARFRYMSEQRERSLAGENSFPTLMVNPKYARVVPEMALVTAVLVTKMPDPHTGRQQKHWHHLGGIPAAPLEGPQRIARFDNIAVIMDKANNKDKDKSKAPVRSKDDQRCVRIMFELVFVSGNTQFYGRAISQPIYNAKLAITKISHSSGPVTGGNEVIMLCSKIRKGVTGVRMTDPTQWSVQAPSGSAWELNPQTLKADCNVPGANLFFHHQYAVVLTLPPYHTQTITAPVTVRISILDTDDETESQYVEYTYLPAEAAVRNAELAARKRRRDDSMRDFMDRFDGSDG

[5] = target: T5, GST-Dm-Relish (Drosophila melanogaster, UniProt Q94527 99-473)
T5 sequence: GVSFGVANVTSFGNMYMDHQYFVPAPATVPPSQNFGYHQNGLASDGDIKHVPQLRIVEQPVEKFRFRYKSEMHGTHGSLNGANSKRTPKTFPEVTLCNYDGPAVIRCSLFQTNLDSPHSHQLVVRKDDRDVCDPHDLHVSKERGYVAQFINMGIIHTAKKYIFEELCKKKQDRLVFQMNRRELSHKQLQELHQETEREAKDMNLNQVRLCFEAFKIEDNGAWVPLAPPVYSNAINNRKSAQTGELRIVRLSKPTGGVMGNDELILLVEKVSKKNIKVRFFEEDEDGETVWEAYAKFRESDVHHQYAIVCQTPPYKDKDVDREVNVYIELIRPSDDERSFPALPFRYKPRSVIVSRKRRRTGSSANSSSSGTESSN

[6] = target: T6, GST-Aq-NF-kB (Amphimedon queenslandica, UniProt A9Y5G7 2-389)
T6 sequence: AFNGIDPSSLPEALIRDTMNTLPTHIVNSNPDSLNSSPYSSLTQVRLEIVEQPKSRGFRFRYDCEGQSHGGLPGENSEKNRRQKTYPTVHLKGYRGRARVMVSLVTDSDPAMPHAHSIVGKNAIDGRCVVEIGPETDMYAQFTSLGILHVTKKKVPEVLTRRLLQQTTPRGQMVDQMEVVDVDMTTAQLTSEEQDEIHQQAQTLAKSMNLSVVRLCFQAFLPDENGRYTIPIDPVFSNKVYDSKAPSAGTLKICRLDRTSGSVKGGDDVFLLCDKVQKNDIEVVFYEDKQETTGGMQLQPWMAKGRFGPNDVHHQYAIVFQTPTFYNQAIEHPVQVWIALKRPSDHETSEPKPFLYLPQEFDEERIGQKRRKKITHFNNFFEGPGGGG

[7] = target: GST-Hu-p50 (Homo sapiens, UniProt P19838 7-356)
GST-Hu-p50, sequence (P19838 7-356): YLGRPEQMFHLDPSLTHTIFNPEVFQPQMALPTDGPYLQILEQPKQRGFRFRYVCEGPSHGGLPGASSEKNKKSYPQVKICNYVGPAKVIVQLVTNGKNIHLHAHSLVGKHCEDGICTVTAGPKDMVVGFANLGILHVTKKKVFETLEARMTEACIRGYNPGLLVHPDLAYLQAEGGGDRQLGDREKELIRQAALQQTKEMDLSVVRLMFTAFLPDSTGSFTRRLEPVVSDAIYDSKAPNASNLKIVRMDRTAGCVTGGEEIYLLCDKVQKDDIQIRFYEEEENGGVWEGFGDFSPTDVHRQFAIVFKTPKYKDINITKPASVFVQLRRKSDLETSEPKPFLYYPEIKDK

Sequence | binding signal [1] | binding signal [2] | binding signal [3] | binding signal [4] | binding signal [5] | binding signal [6] | binding signal [7]
CCGATTAACATCAAGTTCCCCCATGATGTTAATCGGGTCTTGATTCGCTTGACGCTGCTG | 7.14 z-score | 6.4 z-score | 6.97 z-score | 10.1 z-score | 4.93 z-score | 5.56 z-score | 6.24 z-score
CCGATTAACATCAAACATTCCCTTGATGTTAATCGGGTCTTGATTCGCTTGACGCTGCTG | 2.36 z-score | 4.96 z-score | 4.25 z-score | 1.95 z-score | 2.37 z-score | 5.41 z-score | 3.27 z-score
CCGATTAACATCAAGGGGGGTGCTGATGTTAATCGGGTCTTGATTCGCTTGACGCTGCTG | 4.44 z-score | 3.89 z-score | 3.43 z-score | 3.26 z-score | 4.11 z-score | 4.32 z-score | 4.67 z-score
CCGATTAACATCAGGGGAAACCCTGATGTTAATCGGGTCTTGATTCGCTTGACGCTGCTG | 10.2 z-score | 11.4 z-score | 10.8 z-score | 7.22 z-score | 10 z-score | 9.57 z-score | 7.44 z-score
CCGATTAACATCAGGGGATAACCTGATGTTAATCGGGTCTTGATTCGCTTGACGCTGCTG | 6.14 z-score | 6.28 z-score | 6.92 z-score | 3.7 z-score | 7.51 z-score | 7.32 z-score | 4.93 z-score
CCGATTAACATCAGGGGAAGTAATGATGTTAATCGGGTCTTGATTCGCTTGACGCTGCTG | 4.58 z-score | 6.3 z-score | 7.78 z-score | 5.87 z-score | 6.8 z-score | 4.63 z-score | 5.36 z-score
CCGATTAACATCAGAATTACCCCTGATGTTAATCGGGTCTTGATTCGCTTGACGCTGCTG | 4.43 z-score | 5.36 z-score | 5.04 z-score | 5.87 z-score | 2.94 z-score | 5.49 z-score | 4.69 z-score
CCGATTAACATCAAAACTCCCCATGATGTTAATCGGGTCTTGATTCGCTTGACGCTGCTG | 7.13 z-score | 6.03 z-score | 6.69 z-score | 5.85 z-score | 5.96 z-score | 5.83 z-score | 5.36 z-score
CCGATTAACATCACACATTCCCCTGATGTTAATCGGGTCTTGATTCGCTTGACGCTGCTG | 6.52 z-score | 7.88 z-score | 8.75 z-score | 5.83 z-score | 2.91 z-score | 5.41 z-score | 5.28 z-score
CCGATTAACATCAGGGGAAGCTATGATGTTAATCGGGTCTTGATTCGCTTGACGCTGCTG | 4.87 z-score | 5.26 z-score | 6.8 z-score | 6.23 z-score | 3.04 z-score | 3.92 z-score | 4.77 z-score
CCGATTAACATCAGGGGTATTACTGATGTTAATCGGGTCTTGATTCGCTTGACGCTGCTG | 4.43 z-score | 3.56 z-score | 3.14 z-score | 3.37 z-score | 3.55 z-score | 4.5 z-score | 3.9 z-score
CCGATTAACATCAAAAAAGCCCCTGATGTTAATCGGGTCTTGATTCGCTTGACGCTGCTG | 7.94 z-score | 11.4 z-score | 9.29 z-score | 1.83 z-score | 9.41 z-score | 8.77 z-score | 7.54 z-score
CCGATTAACATCAGAATTCCCCCTGATGTTAATCGGGTCTTGATTCGCTTGACGCTGCTG | 10.1 z-score | 11.8 z-score | 11.7 z-score | 10.8 z-score | 8.22 z-score | 8.47 z-score | 8.34 z-score
CCGATTAACATCAACTTTTCCCCTGATGTTAATCGGGTCTTGATTCGCTTGACGCTGCTG | 6.24 z-score | 7.19 z-score | 10 z-score | 9 z-score | 2.99 z-score | 5.09 z-score | 5.48 z-score
CCGATTAACATCAGGGGAACCCATGATGTTAATCGGGTCTTGATTCGCTTGACGCTGCTG | 7.48 z-score | 5.77 z-score | 6.55 z-score | 4.47 z-score | 8.55 z-score | 4.7 z-score | 4.58 z-score
CCGATTAACATCAAAAACCCCCCTGATGTTAATCGGGTCTTGATTCGCTTGACGCTGCTG | 10.5 z-score | 9.26 z-score | 9.71 z-score | 5.82 z-score | 11.3 z-score | 8.84 z-score | 7.78 z-score
CCGATTAACATCAAATTTCCCGATGATGTTAATCGGGTCTTGATTCGCTTGACGCTGCTG | 3.04 z-score | 4.4 z-score | 3.94 z-score | 4.24 z-score | 2.2 z-score | 4.21 z-score | 3.9 z-score
CCGATTAACATCACGAAATCCCCTGATGTTAATCGGGTCTTGATTCGCTTGACGCTGCTG | 8.93 z-score | 9.59 z-score | 11.6 z-score | 4 z-score | 8.34 z-score | 6.39 z-score | 7.74 z-score
CCGATTAACATCAGGGGAACACCTGATGTTAATCGGGTCTTGATTCGCTTGACGCTGCTG | 6.84 z-score | 6.62 z-score | 6.14 z-score | 5.77 z-score | 9.19 z-score | 7.92 z-score | 4.87 z-score
CCGATTAACATCACATAATCCCCTGATGTTAATCGGGTCTTGATTCGCTTGACGCTGCTG | 7.93 z-score | 9.03 z-score | 9.99 z-score | 3.86 z-score | 6.27 z-score | 6.55 z-score | 6.8 z-score
CCGATTAACATCACAACTTCCCCTGATGTTAATCGGGTCTTGATTCGCTTGACGCTGCTG | 6.77 z-score | 8.34 z-score | 9.8 z-score | 5.34 z-score | 6.89 z-score | 6.51 z-score | 6.13 z-score
CCGATTAACATCAAAAGATCCCCTGATGTTAATCGGGTCTTGATTCGCTTGACGCTGCTG | 8.32 z-score | 8.42 z-score | 9.3 z-score | 5.39 z-score | 9.75 z-score | 7.5 z-score | 6.41 z-score
CCGATTAACATCAAATCATTCCCTGATGTTAATCGGGTCTTGATTCGCTTGACGCTGCTG | 1.6 z-score | 3.39 z-score | 3.1 z-score | 3.4 z-score | 1.31 z-score | 4.36 z-score | 1.78 z-score
CCGATTAACATCAACAATCCCCCTGATGTTAATCGGGTCTTGATTCGCTTGACGCTGCTG | 7.89 z-score | 7.16 z-score | 7.92 z-score | 5.22 z-score | 5.46 z-score | 5.71 z-score | 6.6 z-score
